High-throughput results: PubChem BioAssay, The Scripps Research Institute Molecular Screening Center
SRC3 TRFRET art: counter-screen for PPARgamma SRC-3 recruitment agonists: TR-FRET artefact. TR-FRET ratio at 8 µM. PPARgamma/SRC-3 format; hits give high values. 0.39% of 99,000 active
PPARg SRC-2 ag: PPARgamma-driven SRC-2 recruitment agonism | P37231 | activation, % at 8 µM | 0.34% of 200,000 active | AID 1032 | PPARgamma LBD-SRC-2 recruitment, biochemical; in the data active = activation above about 22%;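 note: 0% = vehicle and 100% = reference agonist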
PPARg SRC-3 ag: promotes SRC-3 coactivator recruitment by human PPARgamma | P37231 | biochemical PPARgamma/SRC-3 coactivator recruitment assay | activation, % at 8 µM | 0.26% of 200,000 active; in the data active = activation above about 23%;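 note: 0% = DMSO and 100% = reference agonist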
PPARg SRC1 recr: promotes SRC-1 coactivator recruitment by human PPARgamma; P37231; PPARgamma-SRC-1 coactivator recruitment biochemical assay; activation, % at 8 µM; 0.41% of 200,000 active; in the data active = activation above about 19%;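 note: 0% = DMSO and 100% = reference agonist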
SRC1 TRFRET art: TR-FRET artefact, counter-screen to PPARgamma/SRC-1 agonist assay; 0.34% of 99,000 active; TR-FRET ratio at 8 µM; AID 1051; TR-FRET detection artefact counter-screen, emission ratio; hits give high values; in the data active = TR-FRET ratio above about 2300
SRC2 TRFRET art: flags TR-FRET format artefacts in PPARgamma SRC-2 recruitment agonist screen; TR-FRET artefact counter-screen; hits give high values; TR-FRET ratio at 8 µM; 0.4% of 200,000 active; AID 1049
PPARg SRC2 conf: confirmation of agonists of SRC-2 recruitment by human PPARgamma. 52% of 790 active. shares compounds with PPARg SRC-3 ag. activation, % at 8 µM. biochemical SRC-2 recruitment by PPARgamma; in the data active = activation above about 22%;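 note: 0% = vehicle alone and 100% = reference agonist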
PPARg SRC1 conf: confirmation of agonists of SRC-1 recruitment by human PPARgamma; shares compounds with PPARg SRC-3 ag; PPARgamma–SRC-1 coactivator recruitment biochemical assay; activation, % at 8 µM; 43% of 790 active; AID 1300; in the data active = activation above about 20%;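 note: 0% = vehicle wells and 100% = reference agonist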
PPARg SRC3 conf: human PPARgamma SRC-3 recruitment agonism, confirmation. shares compounds with PPARg SRC-3 ag. biochemical PPARgamma-SRC-3 coactivator recruitment, agonist mode. activation, % at 8 µM. 29% of 790 active. AID 1301; in the data active = activation above about 24%;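 note: 0% = vehicle wells and 100% = reference agonist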
Numbers without * were called inactive; / = no result shown. The list is not random: actives were taken first. Their share in the collection is about 0.9%. Cut-off read from the data, not from the text of the source, unless noted: active = TR-FRET ratio above about 2000; inactive = the rest.

SMILES	SRC3 TRFRET art	PPARg SRC-2 ag	PPARg SRC-3 ag	PPARg SRC1 recr	SRC1 TRFRET art	SRC2 TRFRET art	PPARg SRC2 conf	PPARg SRC1 conf	PPARg SRC3 conf
CN(C)c1ccc(N=C/C=C2/N(C)c3ccccc3C2(C)C)cc1	2085*	32*	17	28*	2167	2099*	13	12	8
COc1cc2oc(=O)c(Br)c(C)c2c(OC)c1OC	/	46*	62*	41*	/	2553*	40*	34*	24*
Cc1cccc(-c2nnc(SCC#N)n2-c2cccc(Cl)c2)c1	/	-4	-11	5	/	1440	/	/	/
CCOc1cccc(C2C(C(=O)c3ccc(C)o3)=C(O)C(=O)N2Cc2ccncc2)c1 (configuration not stated)	/	7	5	13	/	1504	/	/	/
O=C(Nc1cccc(Oc2ccc3c(c2)C(=O)NC3=O)c1)c1cccs1	1475	0	2	5	1715	1512	/	/	/
COc1ccc(C2CC(c3ccccc3)=NN2C(=O)COC(=O)c2ccc(Cl)nc2)cc1 (configuration not stated)	1806	2	0	13	1893	1555	/	/	/
COc1ccc(OC)c2c1C(=O)c1ccccc1C2=O	/	7	-1	5	/	1531	/	/	/
Cc1cc(C)cc(CSCC(=O)N/N=C/c2ccc(OCC(=O)NCc3ccco3)cc2)c1	/	11	25*	8	/	1568	2	0	1
COC(=O)[C@H](Cc1ccccc1)NC(=O)O[C@@H]1C(=O)c2cc(Br)ccc2O[C@H]1c1cccc(OC)c1	1523	1	2	6	1822	1338	/	/	/
O=C1C=C(c2cccs2)CC(c2cccs2)C1n1cnc([N+](=O)[O-])c1 (configuration not stated)	/	20	26*	12	/	1790	18	20*	12
COc1cc(/C=C/C(=O)O)cc(S(=O)(=O)N(CC(C)C)CC(C)C)c1OC	1492	-4	4	-5	1794	1693	/	/	/
COC(=O)c1ccc(COn2nnc3ccccc32)cc1	1786	-1	-3	-4	1504	1425	/	/	/
O=C(Oc1coc(CSc2nnc(NC(=O)C3CC3)s2)cc1=O)c1c(F)cccc1F	1644	6	0	1	1771	1655	/	/	/
CCn1c2c(c3cc(OCC(C)C)ccc31)CCCC2=O	/	4	3	-4	/	1436	/	/	/
Cc1cccc(N2CCN(C(=S)c3ccc(-c4ccccc4[N+](=O)[O-])o3)CC2)c1	1768	-1	3	-4	1970	1746	/	/	/
O=C(CN1CCCc2ccccc21)NCCc1ccc(Cl)cc1	1594	-3	7	6	1968	1540	/	/	/
CCCC(=Nc1ccc(N)cc1)C1=C(O)C(C(=O)OC)C(C)(C)CC1=O (configuration not stated)	/	19	27*	9	/	1541	3	1	2
CCN(CC)CCCN1C(=O)C(O)=C(C(=O)c2cc3ccccc3o2)C1c1ccccn1 (configuration not stated)	/	48*	62*	43*	/	2586*	40*	30*	27*
NS(=O)(=O)c1ccc(CCNC(=O)c2cc(-c3ccccn3)nc3ccc(Br)cc23)cc1	2530*	11	15	22*	2153	1850	5	5	6
O=C(CN1CCCC(O)C1)N1c2ccccc2Sc2ccc(C(F)(F)F)cc21 (configuration not stated)	/	3	8	10	/	1597	/	/	/
CC1(C(=O)OCC(=O)Nc2ccc3ccccc3c2)CC1(Cl)Cl (configuration not stated)	1632	5	3	1	1729	1697	/	/	/
O=C(CSc1nnc2ccccn12)N1CCc2ccccc21	1484	-3	2	-4	1839	1312	/	/	/
Cc1ccc(-c2[nH]c(=S)[nH]c(=O)c2C#N)cc1	2293*	-4	18	-18	2571*	2179*	/	/	/
Cc1cccc(OCC(=O)Nc2nnc(-c3ccco3)s2)c1	2164*	28*	20	28*	2686*	2106*	36*	28*	22
O=C(Nc1ccccc1)c1sc(N2CCOCC2)nc1-c1ccccc1	1655	13	7	6	2033	1762	/	/	/
SMILES	SRC3 TRFRET art	PPARg SRC-2 ag	PPARg SRC-3 ag	PPARg SRC1 recr	SRC1 TRFRET art	SRC2 TRFRET art	PPARg SRC2 conf	PPARg SRC1 conf	PPARg SRC3 conf
CC(=O)OC1c2ccccc2C(=O)N1Cc1ccccc1 (configuration not stated)	/	9	4	4	/	1590	/	/	/
CC1(C)Cc2ccccc2-c2nnc(SCC(=O)N3CCc4ccccc43)n21	/	17	25	24*	/	1651	13	13	11
O=C(COC(=O)c1cc(-c2cccc3ccccc23)nc2ccccc12)NC1CCS(=O)(=O)C1 (configuration not stated)	2043	10	10	9	2123	1761	/	/	/
O=C(N/C(=C/c1ccc(Br)cc1)C(=O)N1CCCC1=O)c1ccco1	1607	0	3	0	1711	1531	/	/	/
CCCSc1ncnc2c1oc1ccccc12	/	2	4	7	/	1525	/	/	/
CC(=O)c1sc(NC(=O)C(C)C)nc1C	/	81*	83*	59*	/	3308*	54*	37*	39*
Cn1c(=O)cc(SCC(=O)NCc2ccc(F)cc2)c2ccccc21	2264*	18	16	25*	2122	2135*	22*	18	15
COc1ccc(CNC(=O)CSc2nc(-c3ccccc3)cc(-c3cccs3)c2C#N)cc1	/	55*	22	14	/	3077*	26*	25*	13
Cn1c(=O)cc(SCC(=O)N2CCCC2)c2ccccc21	2626*	35*	20	30*	2601*	2431*	37*	24*	26*
O=C(c1ccccc1)N1CCSC1=S	/	-3	-4	-3	/	1438	/	/	/
CCCCn1c(=S)[nH]c2c(oc3ccc(Cl)cc32)c1=O	/	17	18	22*	/	1792	12	5	11
O=C(COC(=O)C1CC(=O)N(Cc2ccccc2)C1)Nc1ccccc1F (configuration not stated)	1415	-1	0	4	1525	1408	/	/	/
O=C(OCn1ncc(Br)c(Br)c1=O)c1ccc(F)cc1	/	37*	44*	22*	/	2296*	43*	29*	31*
COc1ccc(N(CN2C(=O)C3CC=CCC3C2=O)C(=O)c2ccco2)cc1 (configuration not stated)	/	5	12	19*	/	1738	5	3	2
CCn1c(=O)cc(SCC(=O)N(C)Cc2ccccc2)c2ccccc21	/	47*	34*	32*	/	2336*	42*	28*	27*
O=C(Cc1cccc2ccccc12)Nc1ccc(-c2cc3ccccc3oc2=O)cc1	/	8	11	24*	/	2296*	24*	18	10
COc1ccc2[nH]c3c(=S)nc[nH]c3c2c1	2527*	34*	23*	26*	2593*	2492*	16	8	12
